Assay results: PubChem BioAssay (NCATS)
Inconclusive results are not listed. Activity calls are given as the source filed them. Unless noted, the call rests on the fitted dose curve; in most records, active means well fitted curve in the direction sought with a large enough effect; inconclusive means small, poorly fitted or top-dose-only effect, or another doubt; inactive means no such curve, though single readings can be large; an effect the other way counts as inactive or inconclusive.

Legend:
[1] = molecular target: Lysosomal acid glucosylceramidase (Homo sapiens) (UniProt P04062); assay: Glucocerebrosidase-p2 (AID 348; in the data active means potency below about 10 µM; further: potency means the concentration at half of the fitted maximal effect); settings: purified GBA, blue fluorogenic substrate, 40 min
Sequence of Lysosomal acid glucosylceramidase (Homo sapiens) (P04062 whole entry, looked up): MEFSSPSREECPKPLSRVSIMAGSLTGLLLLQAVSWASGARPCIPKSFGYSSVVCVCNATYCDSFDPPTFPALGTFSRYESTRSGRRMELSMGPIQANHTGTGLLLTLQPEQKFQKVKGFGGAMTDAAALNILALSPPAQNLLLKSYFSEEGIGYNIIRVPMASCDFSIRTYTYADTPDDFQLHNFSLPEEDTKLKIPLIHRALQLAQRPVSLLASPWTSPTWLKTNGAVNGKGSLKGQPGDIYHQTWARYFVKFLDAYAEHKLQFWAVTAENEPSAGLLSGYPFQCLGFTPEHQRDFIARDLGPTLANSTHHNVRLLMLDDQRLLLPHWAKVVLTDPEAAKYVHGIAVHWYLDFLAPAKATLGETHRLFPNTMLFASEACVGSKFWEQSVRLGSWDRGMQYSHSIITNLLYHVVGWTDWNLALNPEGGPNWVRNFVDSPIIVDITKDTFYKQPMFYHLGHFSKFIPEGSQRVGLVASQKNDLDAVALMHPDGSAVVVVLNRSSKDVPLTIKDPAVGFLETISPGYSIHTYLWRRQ
How it was run: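 Compounds titrated from 0.6 nM upwards against 0.2 nM enzyme in pH 5.9 citric acid/KH2PO4, taurocholate, tween-20; blue fluorogenic substrate 80 uM, 40 min room temperature, stopped and read Ex 365/Em 440 for AC50.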

[2] = molecular target: Cytochrome P450 1A2 (Homo sapiens) (UniProt P05177); assay: p450-cyp1a2 (AID 410; calls by dose curve; further: potency means the concentration at half of the fitted maximal effect); settings: recombinant CYP1A2, luciferin-ME demethylation, luminescence; series mostly up to 57 µM
Sequence of Cytochrome P450 1A2 (Homo sapiens) (P05177 whole entry, looked up): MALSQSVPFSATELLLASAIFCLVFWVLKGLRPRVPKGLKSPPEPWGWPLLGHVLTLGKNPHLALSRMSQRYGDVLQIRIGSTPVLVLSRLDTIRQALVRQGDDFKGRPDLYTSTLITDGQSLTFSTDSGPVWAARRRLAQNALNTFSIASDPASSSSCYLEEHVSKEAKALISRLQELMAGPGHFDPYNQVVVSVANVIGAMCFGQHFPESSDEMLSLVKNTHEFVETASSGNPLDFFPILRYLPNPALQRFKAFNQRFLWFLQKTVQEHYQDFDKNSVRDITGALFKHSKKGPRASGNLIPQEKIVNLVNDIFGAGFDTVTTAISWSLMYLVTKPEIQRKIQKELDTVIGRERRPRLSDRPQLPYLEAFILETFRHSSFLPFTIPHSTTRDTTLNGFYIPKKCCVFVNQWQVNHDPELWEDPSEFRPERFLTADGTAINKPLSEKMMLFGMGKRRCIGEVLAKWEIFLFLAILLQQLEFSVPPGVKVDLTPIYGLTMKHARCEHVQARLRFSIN
How it was run: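 Inhibition was calculated relative to 57 uM furafylline (full inhibition). The reaction used human CYP1A2 at 20nM with Luciferin-ME at its Km, 100uM, driven by an NADPH-regenerating system for 60 min at room temperature.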

[3] = NFAT Signaling Pathway (AID 444; active means well fitted curve in either direction with a large enough effect, not every such curve was filed as active;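 further: carbachol stimulus at about its EC50 of 1 µM final; on the % scale 0 is the no-effect control and ±100 the full control effect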); settings: Jurkat NFAT-bla M1, carbachol, beta-lactamase ratio, 5 h; at 7.69 µM (top of the series) unless noted
How it was run: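 Read-out: CCF4 FRET ratio (460 nm/530 nm) after 1 h RT dye loading, used for %activity and AC50 from titration series. Cells: Jurkat NFAT-β-lactamase/M1 line, treated with compound plus 1 uM carbachol for 5 h, 37 °C.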

[4] = Stat Signaling Pathway (AID 446; active means well fitted curve in either direction with a large enough effect, not every such curve was filed as active;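 further: ME-180 cervical cancer cells given 40 pM IL-6 alongside compound; SIE-controlled beta-lactamase reporter measured as 460/530 nm FRET emission ratio; on the % scale 0 is the no-effect control and ±100 the full control effect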); settings: ME-180 SIE beta-lactamase reporter, IL-6 stimulated, 5 h; at 7.69 µM (top of the series) unless noted
How it was run: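 IL-6/STAT signaling read in ME-180 cells via an SIE beta-lactamase reporter. Stimulus was 40 pM IL-6 (its AC50) for 5 hrs, so both activation and inhibition register.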

[5] = molecular target: Glucocorticoid receptor (Homo sapiens) (UniProt P04150); assay: GR-GFP Redistribution (AID 450;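 active means compounds whose dose series gives a full or clear partial fitted curve of increased nuclear translocation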; further: potency means the concentration at half of the fitted maximal effect); settings: U2OS GR-GFP nuclear translocation, laser cytometry, 2 h
Sequence of Glucocorticoid receptor (Homo sapiens) (P04150 whole entry, looked up, the tested form may be a part): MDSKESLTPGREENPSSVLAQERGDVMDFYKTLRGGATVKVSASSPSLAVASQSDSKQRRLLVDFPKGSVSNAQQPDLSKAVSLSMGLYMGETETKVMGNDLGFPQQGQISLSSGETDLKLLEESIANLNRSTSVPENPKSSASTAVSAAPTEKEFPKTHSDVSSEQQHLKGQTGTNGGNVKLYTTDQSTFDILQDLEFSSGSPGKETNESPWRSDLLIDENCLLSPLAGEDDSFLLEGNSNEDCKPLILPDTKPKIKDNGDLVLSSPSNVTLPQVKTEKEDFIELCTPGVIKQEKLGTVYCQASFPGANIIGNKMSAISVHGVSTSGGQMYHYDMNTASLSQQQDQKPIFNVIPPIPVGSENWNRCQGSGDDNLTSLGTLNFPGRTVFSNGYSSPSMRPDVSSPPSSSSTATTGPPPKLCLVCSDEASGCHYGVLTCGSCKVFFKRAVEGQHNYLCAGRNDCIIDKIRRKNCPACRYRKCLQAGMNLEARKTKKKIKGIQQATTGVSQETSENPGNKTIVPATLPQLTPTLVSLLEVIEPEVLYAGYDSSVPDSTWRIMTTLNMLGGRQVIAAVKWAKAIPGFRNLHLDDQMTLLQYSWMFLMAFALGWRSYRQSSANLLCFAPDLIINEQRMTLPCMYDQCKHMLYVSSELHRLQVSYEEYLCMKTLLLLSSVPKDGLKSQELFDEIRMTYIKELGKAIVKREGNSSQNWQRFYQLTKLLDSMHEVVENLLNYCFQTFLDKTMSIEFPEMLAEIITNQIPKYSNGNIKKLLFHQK

[6] = molecular target: Glucocorticoid receptor (Homo sapiens) (UniProt P04150); assay: GR-EFC Redistribution (AID 451; calls by dose curve; further: potency means the concentration at half of the fitted maximal effect); settings: CHO-K1 GR-EFC translocation, beta-gal luminescence, 2 h
How it was run: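 Translocation of GR-ED fusion to nuclear EA restores b-gal, read by luminescence after 1 h room-temperature detection. Engineered CHO-K1 biosensor cells, 1,000/well, exposed 2 h at 37 C to titrations up to 46 uM final.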

[7] = molecular target: Mitogen-activated protein kinase 10 (Mus musculus) (UniProt Q61831); assay: JNK3 AlphaScreen Assay (AID 530; active means well fitted curve in either direction with a large enough effect, not every such curve was filed as active;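 further: kinase came from lysate of stimulated human HepG2 cells; signal reports phosphorylation of biotinylated GST-cJun 1-79 at Ser73 with 10 µM ATP; on the % scale 0 is the no-effect control and ±100 the full control effect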); settings: JNK3 lysate, c-Jun phosphorylation; series mostly up to 57.1 µM
How it was run: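 Room-temperature AlphaScreen kinase assay; pre-activated HepG2 lysate as JNK3 source, biotin-GST-cJun(1-79) substrate, 10 uM ATP, compound 15 min preincubation.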

[8] = molecular target: Cytochrome P450 2C19 (Homo sapiens) (UniProt P33261); assay: qHTS Assay for Inhibitors and Substrates of Cytochrome P450 2C19 (AID 899); settings: recombinant CYP2C19, luciferin-H EGE luminescence; series mostly up to 57.1 µM; further: potency means the concentration at half of the fitted maximal effect; nearly all actives have a fitted effect of over 60% in size
Sequence of Cytochrome P450 2C19 (Homo sapiens) (P33261 whole entry, looked up): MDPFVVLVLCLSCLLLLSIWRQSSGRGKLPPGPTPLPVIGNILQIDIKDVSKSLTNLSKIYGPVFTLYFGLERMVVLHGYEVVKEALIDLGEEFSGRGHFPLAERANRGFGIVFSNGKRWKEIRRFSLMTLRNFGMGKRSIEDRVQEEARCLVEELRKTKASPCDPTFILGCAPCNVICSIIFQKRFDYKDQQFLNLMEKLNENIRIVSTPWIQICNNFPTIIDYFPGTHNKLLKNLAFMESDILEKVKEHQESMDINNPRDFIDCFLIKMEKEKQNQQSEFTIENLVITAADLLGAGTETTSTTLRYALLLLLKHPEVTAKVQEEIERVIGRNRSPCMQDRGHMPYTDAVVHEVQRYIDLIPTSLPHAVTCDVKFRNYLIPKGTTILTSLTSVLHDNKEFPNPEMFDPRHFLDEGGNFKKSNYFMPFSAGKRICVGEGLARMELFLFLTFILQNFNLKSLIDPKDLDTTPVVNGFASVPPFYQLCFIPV
How it was run: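 Reactions contain 5nM enzyme, 10uM Luciferin-H EGE (KM) and 50mM KPO4; compound preincubates 10 min at 37C, NADPH regeneration starts turnover for 60 min. Luminescence after detection reagent gives activity.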

[9] = molecular target: Dual specificity protein kinase CLK4 (Homo sapiens) (UniProt Q9HAZ1); assay: qHTS Assay for Inhibitors of CDC-like Kinase 4 (ADP-FP Assay) (AID 1795); settings: Transcreener ADP fluorescence polarization; series mostly up to 50 µM;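 further: recombinant human CLK4 phosphorylating RS repeat peptide at 1 µM ATP; on the % scale 0 is the no-effect control and ±100 the full control effect; nearly all actives have a fitted effect of over 60% in size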
Sequence of Dual specificity protein kinase CLK4 (Homo sapiens) (Q9HAZ1 whole entry, looked up): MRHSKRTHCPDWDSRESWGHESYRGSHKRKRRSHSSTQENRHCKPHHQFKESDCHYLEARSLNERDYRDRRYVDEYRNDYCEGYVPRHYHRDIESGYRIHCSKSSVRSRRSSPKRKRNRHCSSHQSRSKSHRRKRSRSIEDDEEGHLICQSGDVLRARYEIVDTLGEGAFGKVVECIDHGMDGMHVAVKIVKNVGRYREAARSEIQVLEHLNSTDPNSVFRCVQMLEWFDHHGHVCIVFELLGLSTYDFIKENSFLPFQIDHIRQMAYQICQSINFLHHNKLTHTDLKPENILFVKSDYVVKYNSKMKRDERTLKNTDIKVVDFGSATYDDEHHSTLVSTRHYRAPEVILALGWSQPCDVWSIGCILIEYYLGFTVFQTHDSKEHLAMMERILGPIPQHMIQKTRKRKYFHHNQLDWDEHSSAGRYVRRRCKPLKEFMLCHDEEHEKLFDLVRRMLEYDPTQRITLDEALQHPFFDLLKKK
How it was run: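 Kinase activity was measured as ADP production using Transcreener orange tracer (4 nM) and ADP antibody (1 ug/mL) fluorescence polarization, with ADP calculated from a calibration curve. The 1 h reaction contained 6.25 nM Clk4, 1 uM ATP and 100 uM RS peptide at pH 7.5 with Mg2+.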

[10] = Primary qHTS for small molecule stabilizers of the endoplasmic reticulum resident proteome: Secreted ER Calcium Modulated Protein (SERCaMP) assay (AID 1508630); settings: SH-SY5Y GLuc-SERCaMP (Gaussia luciferase released on ER calcium loss) secretion, thapsigargin, luminescence; series mostly up to 38.4 µM; further: on the % scale 0 is the no-effect control and ±100 the full control effect
How it was run: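 GLuc-SERCaMP-expressing SH-SY5Y cells, pretreated 16 h with compound, are challenged with thapsigargin to empty ER calcium stores; after 4 h, coelenterazine is added directly to the medium and luminescence is imaged.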

[11] = AP1 Signaling Pathway (AID 357; active means well fitted curve in either direction with a large enough effect, not every such curve was filed as active; further: on the % scale 0 is the no-effect control and ±100 the full control effect); settings: ME-180 AP-1-bla reporter, EGF-induced, beta-lactamase ratio, 5 h; at 7.69 µM (top of the series) unless noted
How it was run: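 In this screen, ME-180 cells in Opti-MEM with 0.5% dialyzed FBS received EC50 EGF and compound titrations for 5 h. AP-1 reporter beta-lactamase was detected via CCF4 ratio, giving AC50 for positive and negative modulators.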

[12] = molecular target: 3',5'-cyclic-AMP phosphodiesterase 4B (Homo sapiens) (UniProt Q07343); assay: qHTS Assay for Inhibitors of PDE-IV (AID 607; active means well fitted activation curve with a large enough effect in the main read-out, with a control signal flat, not every such curve was filed as active; further: % of control where 0% means no effect); settings: HEK293 ACTOne CNG channel cells, membrane potential fluorescence; series mostly up to 22.9 µM
Sequence of 3',5'-cyclic-AMP phosphodiesterase 4B (Homo sapiens) (Q07343 whole entry, looked up): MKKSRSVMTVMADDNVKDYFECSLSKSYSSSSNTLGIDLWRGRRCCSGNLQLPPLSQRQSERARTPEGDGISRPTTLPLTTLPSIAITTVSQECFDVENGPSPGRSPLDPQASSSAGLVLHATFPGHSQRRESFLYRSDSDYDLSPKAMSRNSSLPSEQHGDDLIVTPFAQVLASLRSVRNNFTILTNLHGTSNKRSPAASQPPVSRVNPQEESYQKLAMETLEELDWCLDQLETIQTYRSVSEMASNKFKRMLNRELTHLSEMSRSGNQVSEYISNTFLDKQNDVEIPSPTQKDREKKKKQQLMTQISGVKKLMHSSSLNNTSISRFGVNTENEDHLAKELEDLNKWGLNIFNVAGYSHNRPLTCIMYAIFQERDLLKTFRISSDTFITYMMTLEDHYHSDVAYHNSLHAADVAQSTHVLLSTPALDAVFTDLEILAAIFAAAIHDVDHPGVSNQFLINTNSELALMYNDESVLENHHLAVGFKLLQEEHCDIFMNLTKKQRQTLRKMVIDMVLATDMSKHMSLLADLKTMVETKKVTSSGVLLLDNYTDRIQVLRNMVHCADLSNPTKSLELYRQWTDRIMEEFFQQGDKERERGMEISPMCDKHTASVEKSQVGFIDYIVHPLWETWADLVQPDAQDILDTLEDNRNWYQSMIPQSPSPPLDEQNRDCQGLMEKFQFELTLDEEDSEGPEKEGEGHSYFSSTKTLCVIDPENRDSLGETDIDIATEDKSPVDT
How it was run: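 Live HEK293 cells with a modified cyclic nucleotide-gated (CNG) channel report intracellular cAMP via membrane-potential dye fluorescence (ex 535/em 590 nm). Endogenous PDE-IV was targeted. Compounds were tested at up to 22.9 uM final; RO 20-1724 100 uM served as control.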

[13] = molecular target: Cytochrome P450 3A4 (Homo sapiens) (UniProt P08684); assay: qHTS Assay for Inhibitors and Substrates of Cytochrome P450 3A4 (AID 884); settings: recombinant CYP3A4, Luciferin-PPXE luminescence; series mostly up to 57.1 µM; further: potency means the concentration at half of the fitted maximal effect; nearly all actives have a fitted effect of over 50% in size
Sequence of Cytochrome P450 3A4 (Homo sapiens) (P08684 whole entry, looked up): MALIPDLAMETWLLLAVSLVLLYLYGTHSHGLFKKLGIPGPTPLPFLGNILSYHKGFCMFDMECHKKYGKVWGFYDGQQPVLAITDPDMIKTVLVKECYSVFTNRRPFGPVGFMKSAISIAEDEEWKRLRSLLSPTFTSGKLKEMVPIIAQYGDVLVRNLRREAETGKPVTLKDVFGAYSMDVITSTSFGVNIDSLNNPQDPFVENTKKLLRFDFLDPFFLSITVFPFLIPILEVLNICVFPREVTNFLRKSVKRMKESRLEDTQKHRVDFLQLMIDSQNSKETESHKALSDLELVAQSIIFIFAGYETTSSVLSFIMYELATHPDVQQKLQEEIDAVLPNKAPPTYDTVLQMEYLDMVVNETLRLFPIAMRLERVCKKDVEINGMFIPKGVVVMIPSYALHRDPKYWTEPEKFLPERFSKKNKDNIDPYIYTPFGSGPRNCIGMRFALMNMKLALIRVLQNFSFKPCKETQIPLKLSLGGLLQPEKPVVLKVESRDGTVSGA
How it was run: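 20 nM human CYP3A4 with 25 uM Luciferin-PPXE (at KM) in 200 mM KPO4, preincubated 10 min with compound; NADPH regeneration started a 60 min RT reaction. Luciferin detected by luminescence, normalized to 57 uM ketoconazole as full inhibition.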

[14] = molecular target: Cytochrome P450 3A4 (Homo sapiens) (UniProt P08684); assay: qHTS Assay for Activators of Cytochrome P450 3A4 (AID 885); settings: recombinant CYP3A4, Luciferin-PPXE luminescence, 60 min; series mostly up to 57.1 µM; further: nearly all actives have a fitted effect of over 65% in size
How it was run: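 Quantitative HTS format: compounds preincubated with 20nM human CYP3A4 and Luciferin-PPXE substrate at KM, reaction started by NADPH regeneration, stopped after 60 min, luciferase luminescence read 20 min later.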

[15] = molecular target: Cytochrome P450 2D6 (Homo sapiens) (UniProt P10635); assay: qHTS Assay for Inhibitors and Substrates of Cytochrome P450 2D6 (AID 891); settings: recombinant CYP2D6, luciferin-ME EGE luminescence; series mostly up to 57.1 µM; further: potency means the concentration at half of the fitted maximal effect; nearly all actives have a fitted effect of over 60% in size
How it was run: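 Human CYP2D6 (5 nM) with 30 uM Luciferin-ME EGE (at Km) in 100 mM KPO4, compound preincubated 10 min, then NADPH regeneration system for 60 min at room temperature. Luciferin read by luminescence; normalized to 1.43 uM quinidine.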

[16] = Confirmation and Secondary Assay for Modulators of Hemoglobin Beta Chain Splicing at IVS2 654 locus (AID 910); settings: HeLa EGFP-654 splicing reporter, GFP fluorescence, 48 h; series mostly up to 38.3 µM;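 further: HeLa cells stably carrying EGFP split by mutant beta-globin IVS2-654 intron; per-well total GFP intensity by laser scanning cytometry after 2-day treatment; % of control where 0% means no effect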
How it was run: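 Readout: per-well total peak green fluorescence (488 nm ex, 500–520 nm em) from objects 5–250 µm, reflecting correct splicing of an EGFP-654 reporter. Compounds were applied for 2 days at 37 °C to overnight-plated HeLa EGFP-654 cells; controls were DMSO and 500 nM IVS2-654 PNA.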

[17] = molecular target: Ubiquitin carboxyl-terminal hydrolase 1 (Homo sapiens) (UniProt O94782); assay: Inhibitors of USP1/UAF1: Pilot qHTS (AID 504865); settings: purified USP1/UAF1, Ub-rhodamine cleavage fluorescence; series mostly up to 54.9 µM;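 further: rhodamine fluorescence freed from ubiquitin-rhodamine substrate followed over time; top concentration of the series differs between compounds; on the % scale 0 is the no-effect control and ±100 the full control effect; nearly all actives have a fitted effect of over 35% in size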
Sequence of Ubiquitin carboxyl-terminal hydrolase 1 (Homo sapiens) (O94782 whole entry, looked up): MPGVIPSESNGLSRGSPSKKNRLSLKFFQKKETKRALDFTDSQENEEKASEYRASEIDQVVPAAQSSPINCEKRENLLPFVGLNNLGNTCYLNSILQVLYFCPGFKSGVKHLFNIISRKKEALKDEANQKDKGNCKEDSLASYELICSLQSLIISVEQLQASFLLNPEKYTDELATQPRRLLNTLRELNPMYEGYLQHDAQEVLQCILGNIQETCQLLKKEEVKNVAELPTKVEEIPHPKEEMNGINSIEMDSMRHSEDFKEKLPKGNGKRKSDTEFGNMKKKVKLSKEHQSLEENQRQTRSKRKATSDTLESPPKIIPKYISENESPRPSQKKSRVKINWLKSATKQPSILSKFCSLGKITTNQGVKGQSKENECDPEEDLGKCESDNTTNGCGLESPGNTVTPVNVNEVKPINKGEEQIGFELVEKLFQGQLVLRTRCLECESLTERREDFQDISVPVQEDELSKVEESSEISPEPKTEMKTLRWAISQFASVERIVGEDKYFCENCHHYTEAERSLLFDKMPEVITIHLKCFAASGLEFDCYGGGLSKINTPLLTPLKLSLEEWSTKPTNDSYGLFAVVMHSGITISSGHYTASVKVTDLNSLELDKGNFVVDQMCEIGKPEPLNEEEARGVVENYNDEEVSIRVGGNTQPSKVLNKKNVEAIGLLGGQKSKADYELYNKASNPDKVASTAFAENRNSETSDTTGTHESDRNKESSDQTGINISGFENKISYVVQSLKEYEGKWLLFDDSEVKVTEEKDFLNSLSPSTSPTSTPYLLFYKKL
How it was run: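 Deubiquitinase activity followed as kinetic rhodamine fluorescence release from 150 nM Ub-Rho. 1 nM USP1/UAF1 with compound, after 15 min room-temperature preincubation, in HEPES pH 7.8 buffer containing TCEP, EDTA, BSA and Tween-20.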

[18] = qHTS Assay for Identification of Small Molecule Agonists for Hypoxia Response Element Signaling Pathway (AID 914; active means well fitted activation curve with a large enough effect in the signal ratio, with a control signal flat, not every such curve was filed as active; the % refers to the signal ratio; further: % of control where 0% means no effect); settings: ME-180 (cervical carcinoma) HRE-bla reporter, beta-lactamase ratio, CoCl2, 17 h; activation: hits give high values
How it was run: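 HRE-bla ME-180 cells with beta-lactamase reporter under hypoxia response element, compounds with EC50 CoCl2 for 17 hours at 37 C. CCF4 substrate, 460nm/530nm emission ratio gave %Activity; AC50 from titration series.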

COc1ccccc1-c1cc(Nc2ccc(F)cc2)ncn1
active: Potency [2] 2 µM | Potency [8] 7.94 µM
inactive: Potency [1] > 11.4 µM | activity change, negative = inhibition [3] -14.1% | activity, negative = inhibition [4] -19.9% | Potency [5] > 46 µM | Potency [6] > 46 µM | Potency [7] | Potency [9] | outcome [10]

c1ncc(-c2ccc3c(c2)OCO3)c(NCCc2cnc[nH]2)n1
inactive: Potency [1] > 11.4 µM | activity change, negative = inhibition [11] -17.2% | activity change, negative = inhibition [3] 1.1% | activity, negative = inhibition [4] -11.2% | Potency [5] > 46 µM | Potency [6] > 46 µM | Potency [7] | Potency [12] | Potency [14] | Potency [16] | Potency [17] | outcome [10]
active: Potency [2] 0.398 µM | Potency [13] 0.794 µM | Potency [15] 2.51 µM | Potency [8] 0.0398 µM

CN(C)c1ccc(-c2cncnc2NCc2cccnc2)cc1
inactive: activity change, negative = inhibition [11] -12.4% | activity change, negative = inhibition [3] 8.27% | activity, negative = inhibition [4] -10% | Potency [5] > 46 µM | Potency [6] > 46 µM | Potency [7] | Potency [12] | Potency [14] | activation [18] 1.46% | Potency [9] | Potency [17] | outcome [10]
active: Potency [2] 1 µM | Potency [13] 0.631 µM | Potency [8] 0.0316 µM

CN(C)C(=O)c1ccc(-c2cncnc2Nc2ccc(F)cc2)cc1
inactive: activity change, negative = inhibition [3] 5.12% | activity, negative = inhibition [4] 9.71% | Potency [5] > 46 µM | Potency [6] > 46 µM | Potency [7] | Potency [9] | Potency [17] | outcome [10]

Cc1ccccc1-c1cc(N(C)Cc2ccco2)ncn1
inactive: Potency [1] > 11.4 µM | activity change, negative = inhibition [11] 7.17% | activity change, negative = inhibition [3] -15.6% | activity, negative = inhibition [4] 8.71% | Potency [5] > 46 µM | Potency [6] > 46 µM | Potency [7] | Potency [12] | Potency [17] | outcome [10]
active: Potency [2] 3.98 µM | Potency [8] 6.31 µM

CN(C)C(=O)c1ccc(-c2ccc3ncnc(Nc4ccccc4)c3c2)cc1
active: Potency [2] 15.8 µM
inactive: activity, negative = inhibition [4] 0.91% | Potency [5] > 46 µM | Potency [6] > 46 µM | Potency [7] | Potency [12] | Potency [14] | Potency [9] | Potency [17] | outcome [10]

c1ccc(Nc2ncncc2-c2ccc3c(c2)OCO3)cc1
active: Potency [2] 0.316 µM | Potency [13] 0.794 µM | Potency [8] 0.251 µM
inactive: Potency [1] > 11.4 µM | activity change, negative = inhibition [11] -19.3% | activity change, negative = inhibition [3] 9.45% | activity, negative = inhibition [4] -14.2% | Potency [5] > 46 µM | Potency [6] > 46 µM | Potency [7] | Potency [14] | Potency [17] | outcome [10]

CN(Cc1ccco1)c1ncncc1-c1cccnc1
inactive: Potency [1] > 11.4 µM | activity change, negative = inhibition [11] 1.77% | activity change, negative = inhibition [3] -11.4% | activity, negative = inhibition [4] 17.1% | Potency [5] > 46 µM | Potency [6] > 46 µM | Potency [7] | Potency [12] | Potency [14] | Potency [17] | outcome [10]
active: Potency [2] 5.01 µM | Potency [13] 2.51 µM

N#Cc1cccc(-c2nc(Nc3ccccc3)c3ccccc3n2)c1
active: Potency [2] 1.26 µM
inactive: Potency [1] > 11.4 µM | activity change, negative = inhibition [11] 3.06% | activity change, negative = inhibition [3] 15.5% | activity, negative = inhibition [4] 8.9% | Potency [5] > 46 µM | Potency [6] > 46 µM | Potency [7] | Potency [16] | Potency [17] | outcome [10]

CN(C)C(=O)c1ccc(-c2nc(N(C)Cc3ccco3)c3ccccc3n2)cc1
active: Potency [2] 7.94 µM
inactive: Potency [1] > 11.4 µM | activity change, negative = inhibition [11] -14.5% | activity change, negative = inhibition [3] 18.1% | activity, negative = inhibition [4] 3.3% | Potency [5] > 46 µM | Potency [6] > 46 µM | Potency [7] | Potency [16] | Potency [17] | outcome [10]

COc1ccc2[nH]cc(CCNc3nc(-c4ccccc4CN(C)C)nc4ccccc34)c2c1
active: Potency [2] 25.1 µM
inactive: Potency [1] > 11.4 µM | activity change, negative = inhibition [11] -0.774% | activity change, negative = inhibition [3] -26.8% | activity, negative = inhibition [4] 4.15% | Potency [5] > 46 µM | Potency [6] > 46 µM | Potency [7] | Potency [12] | Potency [14] | Potency [16] | Potency [17] | outcome [10]
